# Results taken from PubChem BioAssay (Tox21).
# Inconclusive results are not listed. A number with no mark means an inactive call. Calls come from the whole dose curve; as a rule, active = well fitted activation curve with a large enough effect in the repeat runs; inconclusive = weak or mixed curves; inactive = no such curve, though single readings can be large or run the other way. Non-standard residues stand in square brackets, D forms with d. Residues, ends and D or L forms follow the SMILES beside them. pGlu = O=C1CC[C@@H](C(=O)O)N1
# Target: Nuclear receptor subfamily 1 group I member 2 (Rattus norvegicus) (UniProt Q9R1A7)
# Sequence (Q9R1A7 whole entry, looked up): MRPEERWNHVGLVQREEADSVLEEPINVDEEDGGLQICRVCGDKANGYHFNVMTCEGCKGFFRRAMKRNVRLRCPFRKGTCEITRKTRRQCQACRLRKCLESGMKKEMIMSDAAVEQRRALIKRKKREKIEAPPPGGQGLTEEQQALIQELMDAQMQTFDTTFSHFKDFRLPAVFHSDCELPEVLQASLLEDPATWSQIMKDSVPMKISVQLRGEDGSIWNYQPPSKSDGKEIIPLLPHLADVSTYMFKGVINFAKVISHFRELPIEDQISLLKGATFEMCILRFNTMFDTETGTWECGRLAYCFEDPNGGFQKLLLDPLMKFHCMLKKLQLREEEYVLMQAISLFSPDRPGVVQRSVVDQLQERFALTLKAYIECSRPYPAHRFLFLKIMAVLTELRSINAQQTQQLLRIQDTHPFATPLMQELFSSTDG
# Assay: Rat pregnane X receptor (rPXR) activation by small molecules, qHTS assay (AID 1346983); note: nearly all actives have a fitted effect of over 20% in size
# Conditions: rPXR luciferase reporter cells, One-Glo luminescence, 24 h; max activation: hits give high values
# Text: National Center for Advancing Translational Sciences [NCATS] NIH Chemical Genomics Center [NCGC] U.S. Environmental Protection Agency [EPA] National Institutes of Environmental Health Sciences [NIEHS] National Toxicology Program [NTP] Assay overview: The Pregnane X receptor (PXR), a ligand activated nuclear receptor plays a critical role in the regulation of genes involved in drug metabolism and transporters. PXR binds xenobiotics and when compounds interact with PXR produces enhanced expression of CYP3A genes. In humans PXR activation and CYP3A4 induction can be problematic due to their interactions with co-medicated drugs and decrease their efficacy or increase their own metabolism. However, there are known species-specific differences with regard to PXR activation that should be taken into account when animal PXR data are extrapolated to humans. A cell based rat PXR (rPXR) assay (developed by Puracyp, Inc., CA) was used to assess the activation of rPXR.
# Assay Protocol Summary: rPXR cells were dispensed at 2,000 per well in 5uL of assay medium into white, solid-bottom 1536-well plates using a Multidrop Combi dispenser (Thermo Scientific). The assay plates were incubated at 37 C for 5hr before transferring 23 nL of test compounds dissolved in DMSO and positive control via Pintool station (Wako). The assay plates were incubated at 37 C for 24 hr. Then 5ul One-Glo assay reagent (Promega) was added to each plate by a Flying Reagent Dispenser (FRD, Aurora Discovery) and following 30 min incubation at room temperature, luciferase activity was quantified on a ViewLux plate reader (Perkin Elmer).
# % is set by controls: 0 for no effect and ±100 for the full control effect.
row,SMILES,max activation [%]
1,CO[C@H]1O[C@@H]2O[C@@]3(C)CC[C@H]4[C@H](C)CC[C@@H]([C@H]1C)[C@@]24OO3,-2.27
2,CNC(C)CCC=C(C)C (stereo not given),2.06
3,FC(F)(F)C(F)(F)C(F)(F)C(F)(F)C(F)(F)C(F)(F)F,-1.09
4,O=C(O)CC/C=C\CC[C@@H]1[C@@H](N2CCCCC2)[C@@H](O)C[C@@H]1OCc1ccc(-c2ccccc2)cc1,-6.46
5,C=CCCCCCCCCC(=O)OC,-1.33
6,NCCCC[C@H](N)C(=O)O,-0.992
7,CNc1cc(OC)c(C(=O)N[C@H]2CCN(Cc3ccccc3)[C@H]2C)cc1Cl,-1.71
8,C[C@]12CCC(=O)C[C@@H]1CC[C@@H]1[C@@H]2CC[C@]2(C)C=CC[C@@H]12,-0.035
9,CC(C)c1nc(N(C)S(C)(=O)=O)nc(-c2ccc(F)cc2)c1/C=C/C(O)CC(O)CC(=O)O (stereo not given),0.498
10,CCCCCc1ccc(C)cc1O,4.82
11,Cc1ncc(C[n+]2csc(CCOP(=O)(O)OP(=O)(O)O)c2C)c(N)n1,-0.276
12,C#C[C@]1(O)CC[C@H]2[C@@H]3CCC4=C/C(=N/O)CC[C@@H]4[C@H]3CC[C@@]21CC,6.76
13,CC1(O)CCC(C(C)(C)O)CC1 (stereo not given),-1.3
14,O=C(NNCNNC(=O)c1ccncc1)c1ccncc1,-3.41
15,CC(CCc1ccc(O)cc1)NCC(O)c1ccc(O)cc1 (stereo not given),-0.789
16,Clc1cc(Cl)c(OCC#CI)cc1Cl,-1.32
17,CCCCCCCCCCCCCCCCOCCOCCOCCOCCOCCOCCOCCOCCOCCOCCOCCOCCOCCOCCOCCOCCOCCOCCOCCOCCO,-15.6
18,COc1ccc(C2(C#N)CCC(C(=O)O)CC2)cc1OC1CCCC1 (stereo not given),-0.133
19,CCCCC(=O)N(Cc1ccc(-c2ccccc2-c2nn[nH]n2)cc1)[C@@H](C(=O)O)C(C)C,-1.58
20,CO[C@H]1C=CO[C@@]2(C)Oc3c(C)c(O)c4c(O)c(c5c(nc6cc(C)ccn65)c4c3C2=O)NC(=O)/C(C)=C\C=C[C@H](C)[C@H](O)[C@@H](C)[C@@H](O)[C@@H](C)[C@H](OC(C)=O)[C@@H]1C,-6.53

row,SMILES,max activation [%]
1,CCCCCCCCCCCCCC[n+]1ccc(C)cc1,-19.6
2,C[C@H](O)[C@H](O)[C@H]1CNc2nc(N)[nH]c(=O)c2N1,-2.27
3,CC[C@H](C)[C@H](NC(=O)[C@H](Cc1ccccc1)NC(=O)[C@H](C)NC(=O)[C@H](CC(=O)O)NC(=O)[C@H](CCCCN)NC(=O)[C@H](CO)NC(=O)[C@@H]1CCCN1C(=O)[C@@H]1CCC(=O)N1)C(=O)NCC(=O)N[C@@H](CC(C)C)C(=O)N[C@@H](CCSC)C(N)=O ([pGlu]PSKDAFIGLM-NH2),-3.14
4,COc1ccc(-c2noc(CC(=O)O)c2-c2ccc(OC)cc2)cc1,-3.32
5,O=C(O)c1cc(O)c2c(c1)[O][Bi][O]2,-0.194
6,O=C(O)CCC/C=C\C[C@@H]1[C@@H](/C=C/[C@@H](O)COc2cccc(C(F)(F)F)c2)[C@H](O)C[C@@H]1O,-3.83
7,C=CCSSSCC=C,0.11
8,CC(C)(CO)[C@@H](O)C(=O)NCCC(=O)NCCSSCCNC(=O)CCNC(=O)[C@H](O)C(C)(C)CO,-1.96
9,Nc1ccc(S(=O)(=O)Nc2ncccn2)cc1,-1.29
10,CCCC1C(=O)N2C(N(C)C)=Nc3ccc(C)cc3N2C1=O (stereo not given),5.29
11,CC(=O)N[C@@H]([C@@H](O)[C@H](O)[C@H](O)CO)[C@@H](O)CC(=O)C(=O)O,-0.275
12,C[C@]12CCC(=O)C=C1CC[C@@H]1[C@@H]2[C@@H](O)C[C@@]2(C)[C@H]1CC[C@]2(O)C(=O)COP(=O)(O)O,11.6
13,CCCCCCCCCCCC(=O)OC[C@@H](O)C1OC[C@H](O)[C@H]1O (stereo not given in full),-2.81
14,O=C1CSC2(CCN(CCCN3c4ccccc4Sc4ccc(Cl)cc43)CC2)N1,2.22
15,CO/N=C(\C(=O)N[C@@H]1C(=O)N2C(C(=O)O)=C(CSc3nnnn3C)CS[C@H]12)c1csc(N)n1,-3.46
16,Cc1cc(C)c(NC(=O)C[C@H](CC(=O)O)c2cccc3ccccc23)c(C(=O)N2CCC3(CCCC3)CC2)c1,1.3
17,O=[n+]1ccn([O-])c2ccccc21,-1.36
18,CC[C@H](C)[C@@H]1NC(=O)[C@H](Cc2ccc(O)cc2)NC(=O)[C@@H](N)CSSC[C@@H](C(=O)N2CCC[C@H]2C(=O)N[C@@H](CC(C)C)C(=O)NCC(N)=O)NC(=O)[C@H](CC(N)=O)NC(=O)[C@H](CCC(N)=O)NC1=O,0.0402
19,CC[C@@H]1/C=C(\C)C[C@H](C)C[C@H](OC)[C@H]2O[C@@](O)(C(=O)C(=O)N3CCCC[C@H]3C(=O)O[C@H](/C(C)=C/[C@@H]3CC[C@@H](Cl)[C@H](OC)C3)[C@H](C)[C@@H](O)CC1=O)[C@H](C)C[C@@H]2OC,-6.11
20,COC(=O)[C@H]1[C@H]2C[C@@H]3c4[nH]c5cc(OC)ccc5c4CCN3C[C@H]2C[C@@H](OC(=O)/C=C/c2cc(OC)c(OC)c(OC)c2)[C@@H]1OC,-2.27
